Compound activity deposited in PubChem by National Center for Advancing Translational Sciences (NCATS).
Most compounds without a hit are left out; they make up all but 19% or so of the library.
ELG1 repair inh – inhibitors of ELG1-dependent DNA repair in HEK293T cells. HEK293T ELG1-luciferase reporter, luminescence, 16 h; DNA damage induced by 5-fluorouridine. Potency, µM (doses to about 46.1 µM), usual class: inhibitors. 330,000 tested, 2.3% active; note: nearly all actives have a fitted effect of over 55% in size
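HEK293T cells expressing luciferase-tagged ELG1 (2,000/well) received 5-Fluorouridine plus compound or DMSO for 16 hr at 37 °C. Luciferase was read by ONE-Glo luminescence after 30 min at room temperature.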
HT1080-NT tox – kills 2HG-producing HT-1080-NT fibrosarcoma cells; HT-1080-NT fibrosarcoma viability, CellTiter-Glo ATP luminescence, 48 h; Potency, µM (titrated, usually from 46.1 µM), usual class: cytotoxic; 360,000 tested, 1.6% active;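 note: NT is the 2HG producing partner of a matched IDH1 knockdown line; nearly all actives have a fitted effect of over 55% in size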
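Toxicity toward the 2HG-producing NT line was scored as %Activity, normalised to DMSO and no-cell wells, from CellTiter-Glo luminescence after 48 hours' treatment.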
IL-1B inflam inh – blocks inflammasome-driven IL-1 beta release. THP-1 LPS/ATP IL-1B secretion, AlphaLISA, 16 h; active compounds read low. activity change, % at 57.5 µM. 360,000 tested, 4.7% active. AID 743279; in the data active = activity change below about -50%; inconclusive = mostly about -30% to -49%
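Secreted IL-1B measured by AlphaLISA bead assay after 16 h compound exposure of THP-1 cells; compounds (final up to 57.5 uM) added 1 h before LPS (250 ng/mL) and ATP (1.25 mM) stimulation; lower signal means less secretion.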
TDP1 cell noCPT – qHTS for Inhibitors of human tyrosyl-DNA phosphodiesterase 1 (TDP1): qHTS in cells in absence of CPT | AID 686978, 2013 | DT40 Tdp1-/- hTDP1 cells, no CPT, ATP luminescence, 48 h | 420,000 tested, 15% active | Potency, µM (top dose mostly 46.2 µM), actives largely listed as inhibitors; note: nearly all actives have a fitted effect of over 55% in size
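Cells were dispensed at 400 per well, compounds added by pin tool, plates incubated ≥48 hr at 37 °C, then CellTiter-Glo added for 30 min at room temperature before luminescence reading. Line: DT40 Tdp1-/- complemented with hTDP1; camptothecin omitted.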
HT1080 IDH1KD tx – HT-1080 IDH1 knockdown cell toxicity (counter line); Potency, µM (top dose mostly 46.1 µM), hits mostly cytotoxic; 360,000 tested, 2% active; HT-1080 IDH1 knockdown viability, ATP luminescence, 48 h
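% activity derives from luminescence (CellTiter-Glo), normalised to DMSO and no-cell wells. HT-1080-IDH1KD cells, 750/well, had 48 h compound exposure at 37 °C.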
TDP1 cell CPT – growth inhibition of DT40 Tdp1-/-;hTDP1 cells with camptothecin (screen for TDP1 inhibitors) | chicken DT40 Tdp1-/-;hTDP1 cells + 20 nM CPT, ATP luminescence, 48 h | Potency, µM (series often up to 46.2 µM), actives largely listed as inhibitors | 420,000 tested, 12% active | AID 686979; note: nearly all actives have a fitted effect of over 55% in size
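Chicken DT40 Tdp1-/- cells stably complemented with human TDP1 were seeded at 400 cells/well in medium containing 20 nM camptothecin, exposed to pin-transferred compounds, and grown at 37 °C for at least 48 hr. Viability was read as ATP luminescence.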
Hits are given with their value; – = inactive; ? = inconclusive; · = no result shown; ! = not active in a repeat; [ ] = remark or other dose. Unless noted, calls come from the whole dose curve; as a rule, active = well fitted curve in the direction sought with a large enough effect; inconclusive = small, poorly fitted or top-dose-only effect, or another doubt; inactive = no such curve, though single readings can be large; an effect the other way counts as inactive or inconclusive.

SMILES	ELG1 repair inh	HT1080-NT tox	IL-1B inflam inh	TDP1 cell noCPT	HT1080 IDH1KD tx	TDP1 cell CPT
CCOCCCn1c(=S)[nH]c2cc(C(=O)NC3CCCC(C)C3C)ccc2c1=O (centres undefined)	?	–	–	–	–	–
Cc1cc2ccccc2n1CCNC(=O)C1CC1	–	–	–	–	–	15µM
NC(=O)NC(CCC(=O)O)C(=O)O (centres undefined)	·	–	–	–	–	–
CCOc1ccc(C)cc1S(=O)(=O)n1nc(C)cc1C	–	?	–	–	–	–
Cc1ccc(NC(=S)c2nc3ccccc3s2)cc1	?	–	–	?	–	?
OC(c1ccc(Cl)c(F)c1)c1ncc(-c2ccccc2F)[nH]1 (centres undefined)	·	?	–	?	?	16µM
c1ccc(Cn2c[n+](Cc3ccccc3)c3ccccc32)cc1	–	?	–	2.9µM	?	3.3µM
CCCN(CCC)C(=O)CC(c1ccc(F)cc1)c1ccco1 (centres undefined)	–	–	?	21µM	–	?
Cc1cc(=O)oc2cc(OCC(=O)Nc3nccs3)ccc12	?	–	–	–	–	–
CCCCN(CC)Cc1ccc(CNC(=S)Nc2c(C)cc(C)cc2C)o1	–	–	–	?	–	–
CCOc1ccc(S(=O)(=O)N(CC(=O)NCCSc2ccccc2)c2ccccc2)cc1	·	·	·	–	·	–
CCOC(=O)c1cc2c(=O)n3ccccc3nc2n(CCOC)c1=NC(=O)c1c(-c2c(F)cccc2Cl)noc1C	–	?	-55	18µM!	?	?
CCc1nnc(SCc2ccc(OC)cc2)c2cc3sc(C)cc3n12	·	·	·	–	·	–
Cc1cccc(CS(=O)(=O)Cc2ccc(C(=O)NC3CCCCCC3)o2)c1	–	–	–	?	–	?
COc1ccccc1CN(C(=O)CNC(=O)c1ccco1)C(C(=O)NCC1CCCO1)c1ccc(OC)c(OC)c1 (centres undefined)	–	–	–	–	–	–
COc1cccc(Cn2c(=O)n(Cc3ccco3)c(=O)c3oc4ccccc4c32)c1	·	·	·	23µM	·	?
Cc1nn(C)c(C(=O)NCc2ccc(Cl)cc2)c1Cl	?	–	–	4.11µM	–	4.11µM
Cc1ccc(C(=O)Nc2nc3ccc(S(C)(=O)=O)cc3s2)o1	?	20.6µM	–	11.6µM	?	10.3µM
CCOC(=O)c1ccc(N2C(=O)c3n[nH]c(-c4cccs4)c3C2c2ccc(C(C)C)cc2)cc1 (centres undefined)	·	·	·	16µM	·	?
CN1CCN(C(=O)c2ccc(OCCOc3ccccc3)cc2)CC1	–	–	–	–	–	–
CCc1nnc(NC(=O)CSc2nc3c(c(=O)n2CC)SC(C)C3)s1 (centres undefined)	?	–	–	12µM	–	18µM
CCCCN(CC)CCCNC(=S)Nc1ccc2nc(N3CCN(CC)CC3)cc(C)c2c1	–	16.4µM	?	16.4µM	?	?
CN1CCN(CC(=O)N2c3ccccc3C(C)(c3ccccc3)CC2(C)C)CC1 (centres undefined)	–	–	–	18µM	?	16µM
O=C(Nc1sc2c(c1C(=O)NCc1ccccc1)CCCC2)c1cc(=O)c2cc(Cl)ccc2o1	·	·	·	–	·	–
Cc1ccc(NS(=O)(=O)c2c(C)nc3sccn3c2=O)cc1C	–	–	–	?	–	?
SMILES	ELG1 repair inh	HT1080-NT tox	IL-1B inflam inh	TDP1 cell noCPT	HT1080 IDH1KD tx	TDP1 cell CPT
Nc1c(NCCN2CCOCC2)c2ccccc2oc1=O	–	–	–	9.2µM	–	5.2µM
Cc1ccc(NS(=O)(=O)c2ccc(-n3cccn3)cc2)cc1C	–	–	–	?	–	?
COC(=O)C1=C(C)N(Cc2ccccc2)C(=O)N[C@H]1c1ccccc1	–	–	–	–	–	?
Cc1cccc(NC(=S)NNC(=O)COc2ccc(Cl)cc2Cl)c1	?	–	–	–	–	–
O=C1/C(=C\c2cccc(O)c2)SC(=S)N1Cc1ccccc1	–	–	–	?	–	?
Cc1cccc(-n2c(C)nc3c(cnn3-c3ccc(F)cc3)c2=O)c1	?	–	?	9.2µM	–	18µM
COc1cc(C2C(C(=O)Nc3ccccc3)=C(C)Nc3nc(SCC(=O)c4ccc(C)cc4)nn32)ccc1O (centres undefined)	·	·	·	–	·	–
O=c1[nH]cnc2scc(-c3ccc(Br)cc3)c12	–	–	–	?	–	–
C/C(Cl)=C\Cn1c(O)c(N=O)c2ccccc21	–	–	-98	–	?	–
COc1ccc(N2CCN(S(=O)(=O)CCNC(=O)c3ccc(C(F)(F)F)cc3)CC2)cc1	·	·	·	–	·	–
COC(=O)C(=O)C/C(=N/Nc1ncnc2ccccc12)c1ccc(Cl)cc1	–	?	–	?	?	?
Clc1ccc(N2CCN(/N=C/c3ccncc3)CC2)cc1	21µM	–	?	?	–	23µM
COC(=O)N1CCC[C@@]2(CCN(Cc3cc(C(F)(F)F)cc(C(F)(F)F)c3)C2)C1	·	·	·	–	·	–
Nc1ccccc1N=Cc1ccc(-c2cccc(Cl)c2)o1	?	–	-82.3	23.1µM	?	20.6µM
COc1ccc(O)c(C(=O)c2cnc3c(c2)CN(C)C(=O)N3)c1	–	–	–	18µM	–	18µM
COc1ccc(Nc2c([N+](=O)[O-])ccc3c2=NC2(CCCCC2)N=3)cc1	–	–	–	21µM	–	?
COc1cc(=O)n2c(c1C(=O)NCc1ccc3c(c1)OCO3)CCN(C(=O)c1ccc(C)cc1)CC2	·	·	·	–	·	–
COc1cccc(CNC(=O)c2nnc(Cc3ccc(Cl)cc3)o2)c1	·	·	·	–	·	–
C=CCn1c(SCc2c(C)noc2C)nc2sc3c(c2c1=O)CCCC3	18.4µM	–[9.24 µM]	–	?	?	18.4µM
CC1(C2CC2)NC(=O)N(CC(=O)NCc2ccc(Cl)cc2Cl)C1=O (centres undefined)	–	–[9.24 µM]	–	–	–	–
COc1ccc2nc(Cl)c(C=O)c(N3CCOCC3)c2c1	·	–	–	15µM	–	?
CCC(c1nnnn1CCOC)N1CCN(c2cccc(C(F)(F)F)c2)CC1 (centres undefined)	–	–	–	?	–[9.24 µM]	?
O=C(NCc1ccccc1F)c1ccc(CSc2nc3cccnc3n2Cc2ccccc2)cc1	·	·	·	–	·	–
